# Test results taken from PubChem BioAssay AID939 (National Center for Advancing Translational Sciences (NCATS), 2007).
# Results filed as inconclusive are left out. Active and inactive are the calls of the source. The call rests on the fitted dose curve; in most records, active means well fitted activation curve with a large enough effect in the main read-out, with a control signal flat; inconclusive means small, poorly fitted or top-dose-only effect, or effect the other way, or a change in a side signal; inactive means no such curve, though single readings can be large or run the other way.
# System: not listed separately
# Test: Confirmation Concentration-Response Assay for Agonists of the Thyroid Stimulating Hormone Receptor; on activation: % of control where 0% means no effect
# Conditions: HEK293 TSHR-CNG cells, membrane potential dye, cAMP; measured here: parental HEK293 counter-screen max
# Method in brief: (§1)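 Read-out: membrane potential dye fluorescence (emission 590 nm) after 30 min compound exposure, reflecting cAMP-gated CNG opening in TSHR/CNG HEK 293 cells. Dye with 100 uM RO 20-1724 pre-equilibrated 60 min at room temperature. CNG-only parental cells control.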
# Potency means the concentration at half of the fitted maximal effect.
row,SMILES,max response
1,O=C1N(c2ccccc2)C2CS(=O)(=O)CC2N1c1ccc(Cl)c(Cl)c1 (stereo not given),-23.3%
2,Cc1ccc2nc(SCC(=O)O)nc(C)c2c1,13%
3,COc1cc(/C=N/n2c(SC)nnc(C(C)(C)C)c2=O)ccc1O,-7.99%
4,Cc1cc(-n2c(C)cc(C(=O)CSc3nnnn3-c3ccc(Cl)cc3)c2C)no1,13.5%
5,COc1ccc(-c2ccc(-c3noc(C)n3)c(OC)n2)cc1,8.55%
6,Cc1nc2ccc(Br)cn2c(=O)c1Cl,-3.12%
7,Cc1onc(-c2ccccc2)c1C(=O)N1CCCSC1=Nc1ccccc1,18.9%
8,CCSCCOC(=O)C1=C(C)N(C)C(=O)NC1c1cc(OC)ccc1OC (stereo not given),7.65%
9,COc1cc(OC)cc(-c2nnc(SCC(=O)N(C(C)C)C(C)C)o2)c1,16.6%
10,Cc1oc(-c2cccc(Cl)c2)nc1CN1CCCC(C(=O)NC(C)c2ccc3c(c2)OCCO3)C1 (stereo not given),8.77%
11,Nc1ccc2c(c1)COc1ccccc1O2,-5.76%
12,CCn1c(=O)c(C(=O)CN2CCCc3ccccc32)c(N)n(Cc2ccccc2)c1=O,-16.6%
13,CCOC(=O)c1ccc(NC(=O)c2ccc(CN3CCOCC3)cc2)cc1,11%
14,CC(=O)Nc1ccc(S(=O)(=O)N(C)c2ccccc2)cc1,4.53%
15,Cc1ccc(N(CC(=O)NCc2ccco2)S(=O)(=O)c2ccccc2)cc1,-6.79%
16,Cc1cc(SCNC(=O)c2ccccc2)ncn1,-2.72%
17,CC(c1ccco1)N(C(=O)c1ccc(Cl)s1)c1ccccn1 (stereo not given),8.8%
18,CC1(C)c2ccccc2N2CC(=O)NC21/C=C/c1ccco1 (stereo not given),9.74%
19,CCc1ccc(-c2nc(CN3CCC(C(=O)N4CCN(c5ccccc5)CC4)CC3)c(C)o2)cc1,12.8%
20,COc1ccc(C(=O)N(Cc2ccco2)Cc2cccs2)c(O)c1,-7.34%
21,Cc1cccc(NC(=O)CSc2nnc(-c3ccccc3)n2N)c1C,-2.22%
22,O=C1C2C3CCCC3=C3CCCC3C2C(=O)N1c1ccc(Cl)cc1 (stereo not given),-8.66%
23,COC(=O)C1=C(C)OC(N)=C(C#N)C1c1c(C)nn(-c2ccccc2)c1Cl (stereo not given),6.03%
24,CCCC(=O)C1=C(SCC)CC(C)(C)C(C(=O)OC)C1=O (stereo not given),9.56%
25,Cc1ccc(S(=O)(=O)NC(=O)Nn2c(C)nnc2C)cc1,1.93%
26,CCN(c1ccccc1)S(=O)(=O)c1ccc(Oc2ccc(-n3ccnc3)cc2)nc1,-1.61%
27,Cc1ccc(-n2nc(-c3ccc(N)cc3)cc2N)cc1,-8.96%
28,CN1C(=O)N(C)C2(c3ccccc3)Nn3c(s/c(=C/c4ccco4)c3=O)=NC12c1ccccc1 (stereo not given),-0.854%
29,CN(Cc1ccco1)C(=O)Cn1c(=O)oc2cc(S(=O)(=O)NCc3ccccc3)ccc21,-3.7%
30,O=C1c2ccccc2C(=O)N1Cc1nc(-c2ccccc2)no1,21.1%

# Target: Thyrotropin receptor (Homo sapiens) (UniProt P16473)
# Test: as above
# Conditions: HEK293 TSHR-CNG cells, membrane potential dye, cAMP; series mostly up to 25.6 µM; activation: at the top concentration
# Method in brief: as §1
# Sequence of Thyrotropin receptor (Homo sapiens) (P16473 whole entry, looked up): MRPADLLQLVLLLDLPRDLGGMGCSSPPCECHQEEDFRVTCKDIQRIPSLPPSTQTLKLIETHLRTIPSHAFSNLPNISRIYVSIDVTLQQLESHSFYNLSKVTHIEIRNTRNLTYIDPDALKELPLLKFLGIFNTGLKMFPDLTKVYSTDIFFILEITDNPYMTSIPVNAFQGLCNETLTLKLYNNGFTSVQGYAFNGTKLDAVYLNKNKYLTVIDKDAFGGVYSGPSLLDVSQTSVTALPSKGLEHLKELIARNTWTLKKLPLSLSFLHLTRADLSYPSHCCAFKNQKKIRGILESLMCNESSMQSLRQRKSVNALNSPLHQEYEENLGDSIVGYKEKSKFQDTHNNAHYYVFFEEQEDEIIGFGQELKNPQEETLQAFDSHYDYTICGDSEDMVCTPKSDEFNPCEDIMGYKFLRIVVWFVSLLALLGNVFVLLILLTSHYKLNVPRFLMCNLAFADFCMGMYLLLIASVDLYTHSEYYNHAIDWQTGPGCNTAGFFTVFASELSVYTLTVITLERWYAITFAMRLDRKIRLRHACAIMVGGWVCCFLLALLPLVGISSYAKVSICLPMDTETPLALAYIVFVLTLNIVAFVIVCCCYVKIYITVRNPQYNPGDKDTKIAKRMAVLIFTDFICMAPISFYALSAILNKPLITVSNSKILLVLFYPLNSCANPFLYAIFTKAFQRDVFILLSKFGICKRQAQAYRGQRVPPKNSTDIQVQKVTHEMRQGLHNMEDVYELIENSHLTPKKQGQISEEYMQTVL
SMILES,activation,Potency
Cc1nc2ccc(Br)cn2c(=O)c1Cl,24.6% (inactive),
COc1cc(OC)cc(-c2nnc(SCC(=O)N(C(C)C)C(C)C)o2)c1,,12.6 µM (active)
CCn1c(=O)c(C(=O)CN2CCCc3ccccc32)c(N)n(Cc2ccccc2)c1=O,-31.3% (inactive),
Cc1ccc(N(CC(=O)NCc2ccco2)S(=O)(=O)c2ccccc2)cc1,,12.6 µM (active)
CC1(C)c2ccccc2N2CC(=O)NC21/C=C/c1ccco1 (stereo not given),,12.6 µM (active)
COc1ccc(C(=O)N(Cc2ccco2)Cc2cccs2)c(O)c1,,1 µM (active)
Cc1ccc(S(=O)(=O)NC(=O)Nn2c(C)nnc2C)cc1,14.5% (inactive),
Cc1ccc(-n2nc(-c3ccc(N)cc3)cc2N)cc1,-50.8% (inactive),
CN(Cc1ccco1)C(=O)Cn1c(=O)oc2cc(S(=O)(=O)NCc3ccccc3)ccc21,,12.6 µM (active)
O=C1c2ccccc2C(=O)N1Cc1nc(-c2ccccc2)no1,15.1% (inactive),
